This note sets out measurements from PubChem BioAssay (Tox21).

Inconclusive results are not listed. Active and inactive are the calls of the source. Calls come from the whole dose curve; as a rule, active = well fitted inhibition curve with a large enough effect in the signal ratio in the repeat runs (not every such curve was filed as active); inconclusive = weak or mixed curves, or effect the other way; inactive = no such curve, though single readings can be large or run the other way; the % refers to the signal ratio.
% is set by controls: 0 for no effect and ±100 for the full control effect.

Chain of Bile acid receptor (Homo sapiens) (Q96RI1 whole entry, looked up): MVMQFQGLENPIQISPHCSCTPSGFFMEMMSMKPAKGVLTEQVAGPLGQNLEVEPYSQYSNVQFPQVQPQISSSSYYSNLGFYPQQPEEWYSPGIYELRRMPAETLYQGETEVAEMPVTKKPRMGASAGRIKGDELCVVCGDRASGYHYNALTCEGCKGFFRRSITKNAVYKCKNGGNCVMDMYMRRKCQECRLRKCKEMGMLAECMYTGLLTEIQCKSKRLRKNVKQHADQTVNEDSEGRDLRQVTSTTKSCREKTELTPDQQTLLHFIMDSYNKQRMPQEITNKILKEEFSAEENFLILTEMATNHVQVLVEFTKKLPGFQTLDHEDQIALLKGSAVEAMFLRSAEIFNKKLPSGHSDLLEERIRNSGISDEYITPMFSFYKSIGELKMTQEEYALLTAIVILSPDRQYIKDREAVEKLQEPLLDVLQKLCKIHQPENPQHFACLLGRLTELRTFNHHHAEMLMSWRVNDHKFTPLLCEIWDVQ

This experiment has as its target Bile acid receptor (Homo sapiens) (UniProt Q96RI1). Nature of the experiment: qHTS assay to identify small molecule antagonists of the farnesoid-X-receptor (FXR) signaling pathway (AID 743217). Particulars: HEK293T FXR-UAS-bla, beta-lactamase ratio, CDCA-stimulated, 16 h; series mostly up to 62.6 µM; activity change, negative = inhibition: at the top concentration. The text has this: U.S. Tox21 Program National Center for Advancing Translational Sciences [NCATS] NIH Chemical Genomics Center [NCGC] U.S. Environmental Protection Agency [EPA] National Institutes of Environmental Health Sciences [NIEHS] National Toxicology Program [NTP] U.S. Food and Drug Administration [FDA] Tox21 Assay Overview: The farnesoid-X-receptor (FXR), a nuclear hormone receptor, is highly expressed in liver, intestine, kidney and adrenal cortex. Natural ligands of FXR are the bile acids (Cholic acid, Chenodeoxy cholic acid etc). FXR is an important regulator of diverse metabolic pathways, including the bile acid homeostasis, lipid and glucose metabolisms. FXR regulates the expression of target genes by binding either as a monomer or as a heterodimer with the retinoid X receptor (RXR). Numerous studies have reported that FXR exerts protective function during cholestasis, diabetes, liver regeneration, and cancer. To identify compounds that inhibit FXR signaling, GeneBLAzer FXR-UAS-bla HEK 293T cell line (Invitrogen, Carlsbad, CA) containing a beta-lactamase reporter gene under the control of a UAS response element was used to screen the Tox21 10K compound library.
Tox21 Assay Protocol Summary: FXR-bla cells were dispensed at 5000 cells/5uL/well in 1536-well black wall/clear bottom plates using a Multidrop Combi (Thermo Fisher Scientific, Waltham, MA) dispenser. After the assay plates were incubated at 37C and 5% CO2 for 5 h, 23 nL of compounds dissolved in DMSO, positive controls or DMSO only was transferred to the assay plate by a Pintool station (Kalypsys, San Diego, CA), followed by addition of 1 uL Chenodeoxycholic acid (50 uM, final concentration in the wells). The assay plates were incubated at 37C for 16 h. After 1 uL of LiveBLAzerTM B/G FRET substrate was added using a Bioraptr Flying Reagent Dispenser (FRD) workstation (Beckman Coulter, Indianapolis, IN), the plates were incubated at room temperature for 2 h, and fluorescence intensity was measured by an Envision plate reader (PerkinElmer, Shelton, CT).
In general terms: In qHTS, concentration-response curves come from the screen itself.
For `COC(=O)/C=C/C(C)=C\C=C\C(C)=C\C=C\C=C(C)\C=C\C=C(C)\C=C\C(=O)O`, the “activity change, negative = inhibition” value was -9.42% (inactive).
The result for `O=C(O)c1ccc2c(c1)nc(C(=O)NC1CCN(C3CC3)CC1)n2Cc1cc(-c2ccc(Cl)s2)on1` reads -6.06% [at 29.1 µM] (inactive); that for `O=C1C=CCCC1`, -0.427% [at 81.1 µM] (inactive); that for `O=C(O)c1ccccc1-n1cc(C(=O)O)c(=O)c2cc(Nc3c(F)cc(F)cc3Cl)c(Cl)cc21`, 5.34% (inactive).
`CC/C=C\CCO`: the “activity change, negative = inhibition” value was 3.62% (inactive).
The result for `CCCCCCCCS` reads -6.42% [at 81.1 µM] (inactive).
The result for `Cc1c(Cl)cccc1Nc1ccccc1C(=O)O` reads -0.155% (inactive); that for `COc1ccc(C(=O)Nc2ccccc2)cc1[N+](=O)[O-]`, -9.51% [at 81.1 µM] (inactive); that for `C=CC(=O)NC(C)(C)C`, 8.64% (inactive).
The result for `CCCC(=O)OCCC(C)C` reads -1.28% (inactive).
Consider `Clc1cccc(C(c2ccc3nc[nH]c3c2)n2ccnc2)c1` (stereo not given), for which the “activity change, negative = inhibition” value is 0.207% (inactive).
In the case of `O=C(OCCOCCOCCOC(=O)c1ccccc1)c1ccccc1`, the “activity change, negative = inhibition” value was -0.384% (inactive).
For the compound `CC1=C(C)C(=O)C(CCCCC#CCCCC#CCO)=C(C)C1=O`, the “activity change, negative = inhibition” value was -18% (inactive).
The result for `O=c1[nH][nH]c2ccccc12` reads -3.41% [at 81.1 µM] (inactive); that for `O=P(c1ccccc1)(c1ccccc1)c1ccccc1`, 1.24% (inactive).
The result for `Clc1cc(Cl)c2c(c1)N=C1CCCCCN1C2` reads -9.41% (inactive); that for `O=C(c1ccco1)N1CCNCC1`, 1.03% (inactive); that for `Cc1c(Cl)cccc1[N+](=O)[O-]`, -20.9% (inactive).
In the case of `CC/C=C/CCO`, the “activity change, negative = inhibition” value is 1.04% [at 81.1 µM] (inactive).
The result for `CC(C)(C)c1cc(C=O)cc(C(C)(C)C)c1O` reads 5.98% (inactive).
As for `COC(=O)C(C)(C)C`, the “activity change, negative = inhibition” value is 3.57% [at 81.1 µM] (inactive).
Take `COc1ccc(/C=C/S(=O)(=O)NC(=O)c2ccc(C)cc2Cl)cc1`: the “activity change, negative = inhibition” value is 13.3% (inactive).
The figure for `CCCC(=O)OCc1ccccc1` is 3.54% (inactive).
The result for `CCCCCC1CCC(=O)O1` (stereo not given) reads -3.07% (inactive); that for `CCCCCCOC(=O)c1ccccc1`, -2.51% (inactive); that for `Nc1ncnc2c1ncn2[C@@H]1O[C@H](CO)[C@@H](O)[C@H]1O`, -8.09% (inactive).
Take `OCCc1ccncc1`: the “activity change, negative = inhibition” value is 1.33% (inactive).
Consider `CC(CC(C#N)(c1ccccc1)C(C)C)N(C)C` (stereo not given), for which the “activity change, negative = inhibition” value was 1.68% (inactive).
On to `C1=COCCC1`, for which the “activity change, negative = inhibition” value was -0.192% (inactive).
The figure for `CC(=O)S[C@H](C(=O)N[C@H]1Cc2ccccc2[C@H]2CCC[C@@H](C(=O)O)N2C1=O)C(C)C` is -1.83% (inactive); for `CCCCCCCCCCCCCCCCC(=O)O` it is -0.556% (inactive); for `Oc1ccc(CCNCCCCCCNCCc2ccccc2)cc1O` it is 0.0471% (inactive).
For `CC(C)NC(=O)c1ccccc1N`, the “activity change, negative = inhibition” value is -0.716% (inactive).
`CCOc1cc(OCC)c(C(C)=O)cc1OCC`: the “activity change, negative = inhibition” value was -0.432% (inactive).
The result for `CCCCCCCCCC(C)C=O` (stereo not given) reads 1.29% (inactive); that for `C=CC(C)(O)CC/C=C(/C)CCC=C(C)C` (stereo not given), -3.5% (inactive); that for `CCCCCCCCCCCCCCCCCCCl`, -9.56% [at 5.95 µM] (inactive).
Turning to `Nc1ccc(-c2ccc(F)cc2)cc1`, the “activity change, negative = inhibition” value was 6.43% (inactive).
As to `CC1(C)[C@@H]2CC[C@]3(C2)[C@@H]1C(=O)CCC3(C)C`, the “activity change, negative = inhibition” value was 0.0345% (inactive).
For the compound `Nc1cccc2c(=O)[nH][nH]c(=O)c12`, the “activity change, negative = inhibition” value is -0.464% [at 81.1 µM] (inactive).
